BoNT-F LC inh: inhibitors of Botulinum neurotoxin F light chain protease; actives 0.22% (n = 360,000); Multiplex microsphere protease cleavage assay, flow cytometry; inhibition, % at 10 µM; AID 588497; in the data active = inhibition above about 35%, passing the limit was not always enough; inconclusive = no clear call, values can overlap the other calls; note: plate controls were buffer without enzyme for full effect and enzyme alone for no effect
Autofluor counter: compound fluorescence in toxin protease inhibitor counterscreen; actives 3.1% (n = 360,000); fluorescence intensity (no concentration beside the values); compound autofluorescence counterscreen, microsphere flow cytometry; active compounds read high; in the data active = fluorescence intensity above about 16000; inconclusive = no clear call, values can overlap the other calls
BoNT-A LC inh2: inhibitors of Botulinum neurotoxin A light chain protease | inhibition, % at 10 µM | multiplex microsphere protease substrate cleavage, flow cytometry | actives 0.17% (n = 360,000) | AID 588499; note: plate controls were buffer without enzyme for full effect and enzyme alone for no effect
Anthrax LF inh2: anthrax lethal factor protease inhibition. inhibition, % at 10 µM. multiplex microsphere protease cleavage assay, LF. actives 0.12% (n = 360,000). P15917. AID 588501; note: plate controls were buffer without enzyme for full effect and enzyme alone for no effect
SARS 3CLpro inh: SARS-CoV 3CLpro protease inhibition; inhibition, % at 6 µM; recombinant SARS-CoV 3CLpro, quenched FRET peptide cleavage; actives 0.14% (n = 290,000); P0C6X7; in the data active = inhibition above about 12%
Active calls of the source: *; ? = inconclusive; nt = no result given. Compounds with a hit are over-represented: about 3.5% of the library has one in this group of screens. Cut-off read from the data, not from the text of the source, unless noted: active = inhibition above about 30%; inconclusive = no clear call, values can overlap the other calls; inactive = below that.

SMILES	BoNT-F LC inh	Autofluor counter	BoNT-A LC inh2	Anthrax LF inh2	SARS 3CLpro inh
COc1cc(-c2nnc(COc3ccc4ccccc4c3)o2)cc(OC)c1OC	2	22472*	2	-1	-2
CNC(=S)NNC(=O)c1cccn(Cc2ccc(Cl)c(Cl)c2)c1=O	-2	22977*	1	0	5
O=C(COc1ccc(N2CC(C(=O)O)CC2=O)cc1)Nc1cccc(C(F)(F)F)c1 (centres undefined)	-1	23245*	?	1	2
Cc1ccc(-c2nnc3ccc(SCC(=O)Nc4cc(C)on4)nn23)cc1	0	20468*	1	-4	6
O=C(COc1ccc(S(=O)(=O)NCc2ccccc2)cc1Cl)N1CCOCC1	0	23739*	0	0	0
COc1cccc(N2CCN(C3CC(=O)N(c4ccc(Cl)c(Cl)c4)C3=O)CC2)c1 (centres undefined)	-6	4291	-1	-6	2
N#Cc1ccc(NC(=O)COC(=O)CCc2nc3ccccc3c(=O)[nH]2)cc1	-127	26617*	-26	-15	2
CCCOc1cccc(C(=O)N(Cc2ccc(OC)c(OC)c2)C2CCS(=O)(=O)C2)c1 (centres undefined)	-3	23243*	-1	-2	-3
O=S(=O)(c1ccc(Cl)cc1)N1CCC(n2cnc3cc(C(F)(F)F)ccc32)CC1	-2	16517*	-1	0	-1
Cc1c(Cl)cccc1NC(=O)CCC(=O)NNC(=O)c1ccco1	-2	16503*	-1	0	5
Cc1cc(C)c2c(n1)sc1c(N3CCOCC3)ncnc12	nt	nt	nt	nt	-5
O=C1N(c2ccc(Cl)c(Cl)c2)CN(Cc2ccccc2)CN1n1cnnc1	-8	17448*	-3	2	2
CC(C)(C)C(=O)NC(=C(Cl)Cl)P(=O)(O)O	-5	24171*	-3	-3	3
CCCCC(O)(CCN1CCOCC1)c1ccc(Cl)cc1 (centres undefined)	3	21851*	3	-8	8
Nc1c(NCCN2CCOCC2)c2ccccc2oc1=O	2	3228	0	-5	-4
COc1ccc(-c2cn3c(C)c(C(=O)Nc4ccncc4)sc3n2)cc1	-5	5751	0	-6	-3
CCOc1ccc(-n2c(=O)[nH]c3sc4c(c3c2=O)CCCC4)cc1	-8	4547	0	10	-1
CN(Cc1ccccc1)C(=O)NC1CCCCC1	-11	22110*	?	1	2
CC1CCCN(CCCNC(=O)c2nn(C)c3c2CSc2ccccc2-3)C1 (centres undefined)	0	5239	1	0	5
CCn1c(SCC(N)=O)nnc1-c1cc2c(C)nn(-c3ccccc3)c2s1	2	23213*	2	-1	-4
O=C(CN1CCN(c2ccccn2)CC1)N1c2ccccc2CCc2ccccc21	-1	20825*	0	-3	-4
Cc1nnsc1C(=O)Nc1ccc(Cl)cc1Cl	-8	4996	0	-1	1
CCCCOc1ccc(-c2n[nH]c(=S)n2Cc2ccccc2)cc1	34*	3674	2	-11	7
Cc1ccc(NC(=O)COc2ccc(Br)cc2CO)cc1	-8	22055*	-5	-1	-4
CCOc1ccccc1-n1c(CN2CCN(C(=O)c3ccco3)CC2)nc2ccccc2c1=O	-3	23399*	-1	-3	3
SMILES	BoNT-F LC inh	Autofluor counter	BoNT-A LC inh2	Anthrax LF inh2	SARS 3CLpro inh
COC(CNC(=O)c1ccc2c(c1)nc(C)n2-c1cc(C)cc(C)c1)OC	10	2960	3	0	-1
O=C(c1cc(COc2ccc(F)cc2Cl)on1)N1CCc2sccc2C1	-1	6223	-2	-1	4
COc1ccc(CCNC(=O)c2nonc2N)cc1	9	6706	0	-6	-4
CCCCOC(=O)C1=C(C)Nc2ncnn2C1c1ccc(OC)c(OC)c1OC (centres undefined)	-3	23980*	-2	-2	0
COC(=O)c1ccc(NC(=O)COc2ccc(S(=O)(=O)N3CCCCC3)cc2)cc1	2	23051*	2	2	5
Cc1cc(/C=C2/SC(=S)N(c3cccc(Cl)c3)C2=O)c(C)n1-c1cccnc1	74*	8722	60*	51*	-3
O=C1C(Br)=Cc2cccc3cccc1c23	12	2984	59*	30*	0
CCN(C(=O)CN1C(=O)S/C(=C\c2ccccc2Cl)C1=O)C1CCS(=O)(=O)C1 (centres undefined)	0	3785	0	-2	nt
Cc1c(Cl)cccc1NC(=O)COc1ccc(S(=O)(=O)N2CCOCC2)cc1	1	16522*	0	-2	1
OC(COCc1ccccc1)COCc1ccccc1	-5	3037	-1	1	nt
CCC(C)(C)c1ccc(OCCN2C(=O)NC(C)(C)C2=O)cc1	2	22180*	1	0	4
Cc1cccc(Nc2nn3c(=O)c4ccccc4nc3s2)c1	13	7916	3	1	-2
CN(C)CC(=O)Nc1ccc(Oc2ccc(Cl)cc2)cc1	-2	2713	0	-4	1
N#Cc1c(Cl)nc(Cl)c2c1CCN(Cc1ccccc1)C2	-9	3547	6	2	-4
Cc1cc(C)nc(N2CCCC(C(=O)Nc3cc(F)ccc3C)C2)n1 (centres undefined)	2	22529*	2	-3	0
Cc1ccc2cc(-c3noc(C(C)(C)C)n3)c(=O)[nH]c2c1	3	22460*	2	2	-4
Cc1ccc2cc(C(c3nnnn3Cc3ccccc3)N3CCc4ccccc43)c(=O)[nH]c2c1C (centres undefined)	2	20150*	1	-1	-4
COC(=O)c1cc(S(=O)(=O)N2CCC(C)CC2)ccc1F	2	22718*	2	-1	-5
CCOC(=O)CC(=O)CSc1nc2c(sc(=S)n2-c2ccccc2)c(=O)[nH]1	3	21967*	?	0	4
COc1ccc(C2=CC(=O)C[C@H](COCc3ccccc3)N(C(=O)OC(C)(C)C)O2)cc1	-13	2988	0	-2	nt
O=C(Cn1nnc2ccccc21)c1ccc([N+](=O)[O-])cc1	3	3600	0	-12	5
CN(C)C(CNC(=O)C1CC(=O)N(c2cccc(C(F)(F)F)c2)C1)c1ccccc1 (centres undefined)	-5	3416	-1	-4	nt
CC[C@H]1O[C@H](C)CC2=C1C(=O)OC(C)(C)O2	-10	6340	-1	2	nt
CC(NS(=O)(=O)c1ccc(Br)cc1)C(c1cccs1)N1CCOCC1 (centres undefined)	-7	5264	0	2	2
CCn1c2ccccc2c2nnc(SCC(=O)Nc3ncccn3)nc21	3	21373*	?	-1	-2
SMILES	BoNT-F LC inh	Autofluor counter	BoNT-A LC inh2	Anthrax LF inh2	SARS 3CLpro inh
Cc1ccc(-c2cc(-c3nnc(SCC(=O)NCC(C)C)n3N)c3ccccc3n2)cc1	-7	3101	-1	-2	-1
Cc1ccc(N2CC(C(=O)NCc3ccc4c(c3)OCO4)CC2=O)cc1C (centres undefined)	-2	22630*	?	-3	-2
Cc1cc(N(CN2CCCC2=O)C(=O)c2ccc(OC(C)C)cc2)no1	-24	4922	-6	-6	5
COC(=O)c1cc(-c2ccc(Br)cc2)on1	-2	4589	5	9	-3
O=C(Nc1nc2ccc(S(=O)(=O)N3CCOCC3)cc2s1)c1cccs1	-8	2388	0	-2	-3
O=C(COc1ccc([N+](=O)[O-])cc1)Nc1ccc(C(=O)Nc2ccccc2C(=O)O)cc1	1	3137	0	-8	1
N#Cc1c2n(c3c(=O)n(Cc4ccccc4Cl)cnc13)CCCCC2	-12	2794	-1	-2	-9
